Source: PubChem (National Center for Advancing Translational Sciences (NCATS))
Cruzain Triton – qHTS Assay for Promiscuous and Specific Inhibitors of Cruzain (with detergent); Cruzipain (Trypanosoma cruzi), P25779; purified cruzain, Z-FR-AMC fluorescence, 0.01% Triton; Potency, µM, inactives show max response, negative = inhibition, hits mostly inhibitors; actives 0.43% (n = 200,000); AID 1478, 2009;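 note: plate controls were neutral wells for no effect and buffer without enzyme for full effect; nearly all actives have a fitted effect of over 40% in size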
Target sequence (P25779 123-467 limits assumed): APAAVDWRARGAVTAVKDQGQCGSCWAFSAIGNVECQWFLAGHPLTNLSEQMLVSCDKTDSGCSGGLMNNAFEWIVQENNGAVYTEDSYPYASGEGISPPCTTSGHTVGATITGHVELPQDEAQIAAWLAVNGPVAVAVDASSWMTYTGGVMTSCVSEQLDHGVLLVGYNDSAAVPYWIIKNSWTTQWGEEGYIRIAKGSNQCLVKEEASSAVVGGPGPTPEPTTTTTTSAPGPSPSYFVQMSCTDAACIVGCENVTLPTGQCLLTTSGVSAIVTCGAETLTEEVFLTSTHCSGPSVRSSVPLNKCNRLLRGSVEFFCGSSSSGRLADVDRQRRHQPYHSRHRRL
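Enzyme 1.5 nM, Z-FR-AMC 2 uM, NaOAc 100 mM pH 5.5, DTT 5 mM, Triton X-100 0.01%; 15 min RT compound preincubation; kinetic ex360/em450, 60 s delta.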
Cruzain noTriton – qHTS Assay for Promiscuous and Specific Inhibitors of Cruzain (without detergent); Cruzipain (Trypanosoma cruzi), P25779; purified cruzain, Z-FR-AMC fluorescence, no detergent; Potency, µM, for inactives: max response, negative = inhibition, hits mostly inhibitors; actives 2.3% (n = 200,000); AID 1476, 2009;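 note: plate controls were enzyme without inhibitor for no effect and buffer without enzyme for full effect; nearly all actives have a fitted effect of over 40% in size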
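Purified cruzain at 1.5 nM, pre-incubated 15 min with compound at room temperature in 100 mM sodium acetate pH 5.5, 5 mM DTT, 0.00005% Triton X-100. Reaction started with 2 uM Z-FR-AMC; AMC fluorescence increase over 60 s gives rate.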
Starred values were filed as active, the others as inactive; ? = inconclusive. Only some compounds are listed: those with a hit (about 2.5% of all), similar ones and a draw of the others. Calls come from the whole dose curve; as a rule, active = well fitted curve in the direction sought with a large enough effect; inconclusive = small, poorly fitted or top-dose-only effect, or another doubt; inactive = no such curve, though single readings can be large; an effect the other way counts as inactive or inconclusive. Potency is the fitted concentration of half-maximal effect.

SMILES	Cruzain Triton	Cruzain noTriton
CC(=O)Nc1ccc(OC(=O)c2cc3cc(Br)cc(Br)c3oc2=O)cc1	-1%	20µM*
CC(=O)Nc1cc(C(=O)NCc2ccccc2Cl)ccc1Sc1ccc(F)cc1	-2%	-8%
O=C1OCC2=C1C(c1cccc(Cl)c1)CC(=O)N2c1ccc(C(F)(F)F)cc1 (configuration not stated)	-4%	0%
O=C1N/C(=C/c2ccc(Br)cc2)C(O)=C1C=NCc1ccccc1	-3%	20µM*
O=C(/C=C/c1ccc(Cl)c([N+](=O)[O-])c1)Nc1ccc(N2CCCC2)c(Cl)c1	-2%	20µM*
COC(=O)c1cc(NC(=O)c2cc3sccc3n2Cc2ccc(Cl)cc2)cc(C(=O)OC)c1	0%	7.9µM*
Cc1ccc(S(=O)(=O)NC2c3cccc4cccc(c34)C2Sc2nncn2C)cc1 (configuration not stated)	2%	-8%
Cc1nn(Cc2ccccc2Cl)c2sc(C(=O)NC(C)(C)C)cc12	-6%	16%
Cc1ccccc1Nc1oc(-c2ccccc2)nc1CCc1ccccc1	-4%	-13%
O=C(Nc1ncc(Cc2ccc(C(F)(F)F)cc2)s1)c1ccc(-c2cccc([N+](=O)[O-])c2)o1	-3%	13µM*
CCCn1c(-c2ccc(F)cc2)nc2c(NCCCCN3CCCC3)nc(C)nc21	-3%	-1%
COc1cccc2sc(Nc3nnc(-c4ccccc4Cl)o3)nc12	1%	?
Cc1ccc(NC(=O)Cn2c(=O)n(Cc3nc(C)no3)c(=O)c3cc4c(cc32)OCO4)cc1	-5%	6%
CCc1ccc(Nc2sc(C(=O)c3ccccc3)c(N)c2S(C)(=O)=O)cc1	-10%	-8%
CCN(CC)CCCNC(=O)c1cc(-c2ccc(OC)c(OC)c2)on1	-2%	-5%
Cc1cccc(Cn2c(=O)n(-c3ccc(Cl)c(Cl)c3)c(=O)c3c(C)c(C)sc32)c1	-2%	-12%
Cc1ccc(S(=O)(=O)Oc2ccccc2/C=N/NC(=O)c2nn(C)cc2[N+](=O)[O-])cc1	-6%	5%
Fc1ccc(NC(=S)N/N=C/c2cccc(Br)c2)c(F)c1	-5%	25µM*
CC12CC[C@@H]3c4ccc(OP(=O)(O)O)cc4CCC3C1CCC2=O (some centres not stated)	11%	4%
COc1ccc(CNc2nc(-c3ccc(N(C)C)cc3)nc3ccccc23)c(OC)c1	-11%	?
C/C(CC(=O)Nc1ccc(OCc2ccccc2)cc1)=N\NC(=O)C(=O)Nc1cccc(C)c1	-2%	32µM*
Cc1ccc(C(C)C)c(OCCCn2c(=O)oc3ccc(C)cc32)c1	-10%	-5%
O=C(c1ccc2c(c1)N(Cc1cccc(Cl)c1)C(=O)c1ccccc1S2(=O)=O)N1CCCCCC1	-3%	7%
O=C(CCCn1c(=O)c2cccn2c2ccc(F)cc21)NCCc1ccccc1	-1%	-11%
CCOC(=O)C(CCc1ccccc1)NC1CCc2ccccc2N(CC(=O)O)C1=O (configuration not stated)	-3%	20%
SMILES	Cruzain Triton	Cruzain noTriton
O=C(NC1CCCCC1)N1CCCC(c2nc3ccccc3[nH]2)C1 (configuration not stated)	?	5µM*
Cc1sc2ncnc(Sc3ccccc3C(=O)Nc3ccc(Br)cc3)c2c1C	-4%	13µM*
COc1ccccc1NC(=O)c1cc(S(=O)(=O)N(C)C2CCCCC2)ccc1F	1%	-14%
COc1cccc(-n2c(SCC(=O)Nc3c(C)cc(C)cc3C)nc3c([nH]c4ccccc43)c2=O)c1	-1%	-24%
COC(=O)c1sc(-c2ccccc2)cc1NC(=O)Nc1ccccc1Cl	4%	10µM*
CCC12CN3CC(CC)(CN(C1)C3c1cc(Br)ccc1OC)C2=O (configuration not stated)	0%	0%
Cc1ccc(S(=O)(=O)n2ccc(-c3cccc(OCc4c(F)cccc4Cl)c3)n2)cc1	5%	7.9µM*
Cc1cc(-c2csc(NC(=O)c3ccc(=O)n(C)n3)n2)c(C)n1CC1CCCO1 (configuration not stated)	-9%	?
CCSC1=C(C#N)C(c2cccs2)C(C(=O)OC)=C(C)N1 (configuration not stated)	-2%	-11%
CC[C@@H]1C(c2ccc(F)cc2)=NN(c2ccc(Br)cc2)[C@H]1C(=O)N1CCOC1=O	-6%	?
O=C(Cc1ccc(S(=O)(=O)N2CCCCC2)s1)Nc1ccc(F)c(F)c1	-9%	1%
O=S(=O)(c1cccc(-c2nnc(SCc3ccc(Cl)cc3)o2)c1)N1CCCCC1	-1%	-23%
COc1ccc(-c2noc(CN(C(=O)c3cc(OC)c(OC)cc3OC)C(C)C)n2)cc1	0%	?
COc1ccc(C(=S)N2CCNCC2)cc1	-5%	-4%
O=C(NNc1nc(-c2ccccc2)c2cc(Br)ccc2n1)c1ccc(S(=O)(=O)N2CCCCC2)cc1	-5%	25µM*
CC(C)(C)C1CCc2c(sc(NC(=O)c3cc4ccccc4c(=O)o3)c2C(N)=O)C1 (configuration not stated)	-10%	-2%
Cc1ccc(Cn2c(C)c(CNC(C)c3ccccc3)c(C(=O)O)c2C)cc1 (configuration not stated)	5%	11%
O=C(/C=C/Nc1ccc(F)c(F)c1)c1ccc(Br)cc1	-6%	25µM*
Nc1cccc(-c2cn3ccsc3n2)c1	-2%	10%
O=C(CSc1oc(-c2ccccc2)nc1S(=O)(=O)c1ccc(Cl)cc1)Nc1ccc(F)cc1	-5%	6%
COc1cc2c(cc1NC(=O)COc1ccc(Cl)cc1)oc1ccccc12	-2%	-1%
CCOC(=O)COc1ccc2nsnc2c1Cl	-1%	-4%
CCOc1ccc(-c2nc(SCC(=O)Nc3ccc(C)c(C)c3)n3[nH]c(=O)cc3n2)cc1	2%	6%
COc1ccc(-c2c(C#N)c(SCC(=O)Nc3ccccc3C)nc(C)c2C(=O)Nc2ccc(Cl)cc2)cc1	6%	-21%
CCc1ccccc1NC(=O)CN1C(=O)COc2ccc(S(=O)(=O)N3CCCCCC3)cc21	2%	-6%
SMILES	Cruzain Triton	Cruzain noTriton
CCCOc1ccc(/C=N/NC(=S)Nc2ccccc2[N+](=O)[O-])c(O)c1	-5%	4µM*
CC(C)(C)NCC(O)c1ccccc1Cl (configuration not stated)	3%	-7%
Cc1ccc(CNC(=O)Cn2c(=O)n(-c3cccc(Cl)c3)c(=O)c3sc4ccccc4c32)cc1	-3%	13µM*
O=C(Cc1ccc(Cl)cc1)Nc1ccc2oc(-c3ccccc3F)nc2c1	-1%	7.9µM*
Cn1cc(-c2nc3cncnc3n(C3CC3)c2=O)c2ccccc21	2%	-11%
O=C(Nc1ccc(NC(=O)c2cccs2)cc1)c1ccc(Br)o1	5%	25µM*
COc1ccc(OC)c(S(=O)(=O)NCCc2sc(-c3ccc(C)cc3)nc2C)c1	-8%	?
CC(C)(C)C1CCc2oc3ccc(NS(=O)(=O)c4cc(Cl)ccc4Cl)cc3c2C1 (configuration not stated)	-2%	4µM*
CC(CN(C)C)C(C)(O)Cc1ccc(Cl)cc1 (configuration not stated)	2%	-3%
COc1cccc(-n2cc(C(=O)NCCc3ccc(C)cc3)c3ccccc3c2=O)c1	0%	20%
